The text below walks through data of PubChem BioAssay (Tox21).

Several values for one entry are separate records, joined by “and”; a condition that tells them apart may be missing. Equal values may be shown once. Records with an inconclusive call do not appear. A call without a number means that no potency is given here. A structure can be active in one record and inactive in another. Activity calls are given as the source filed them. Calls follow the shape of the dose curve; as a rule, active = well fitted curve in the direction sought with a large enough effect in the repeat runs; inconclusive = weak or mixed curves; inactive = no such curve, though single readings can be large; an effect the other way counts as inactive or inconclusive.

The first test is described as follows: qHTS assay to identify small molecule HDAC inhibitors - cell viability counter screen (AID 1259365). Also: nearly all actives have a fitted effect of over 50% in size. To be noted: HCT-116 viability, CellTiter-Glo ATP luminescence, 2 h; series mostly up to 92.4 µM. In a few lines: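 HCT-116 (wild type), 1,500 cells/well, overnight 37C/5% CO2; compound in DMSO 2hr; CellTiter-Glo 30min RT; luminescence read.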
Turning to `O=[N+]([O-])c1ccc(O)cc1`, the compound was called inactive.
On to `O=C1OC(c2ccc(O)cc2)(c2ccc(O)cc2)c2ccccc21`, for which the compound was classed as inactive.
Consider `N[C@@H](Cc1c[nH]c2ccccc12)C(=O)O`, for which the result was inactive.
Same read-out and setting: in the case of `NC(=O)c1ccc([N+](=O)[O-])cc1Cl` it was “inactive”; in that of `CN(C)C=O`, “inactive”.
As for `C=C(C)OC(C)=O`, the result was inactive.
On the same count and under the same terms, in the case of `CC(=O)/C=C/C1=C(C)CCCC1(C)C` it was “inactive”; in that of `c1ccc2[nH]c(-c3cscn3)nc2c1`, “inactive”; in that of `CC1=C(/C=C/C(C)=C/C=C/C(C)=C/C(=O)O)C(C)(C)CCC1`, “inactive”.
Still for that read-out and setting: the value for `CCCCC/C(C=O)=C\c1ccccc1` was “inactive”.
Same read-out and setting: in the case of `Cc1cccc(C)c1O` it was “inactive”; in that of `Cc1cccc(Nc2cc(Cl)nc(SCC(=O)O)n2)c1C`, “inactive”; in that of `CC(C)CC(C)CC(O)CC(C)C` (stereo not given), “inactive”.
On to `CC(=O)CCC(C)C`, for which the result was inactive.
Still for that read-out and setting: the value for `C[C@]12CC[C@@H]3c4ccc(O)cc4CC[C@H]3[C@@H]1CCC2=O` was “inactive”.
Turning to `COc1ccccc1NC(=O)CC(C)=O`, the call was inactive.
On the same count and under the same terms, the value for `COc1ccccc1O` was “inactive”; that for `O=C(O)CCCCC1CCSS1` (stereo not given) was “inactive”; that for `C#C[C@]1(O)CC[C@H]2[C@@H]3CCc4cc(O)ccc4[C@H]3CC[C@@]21C` was “inactive”.
On the same count and under the same terms, in the case of `CCCCOCCOCCOC(C)=O` it was “inactive”.
For the compound `COc1ccc(O)cc1`, the outcome was inactive.
As for `COc1cc2c(c(OC)c1OC)-c1ccc(OC)c(=O)cc1[C@@H](NC(C)=O)CC2`, the compound was called inactive.
Still for that read-out and setting: the value for `C[C@]12CC[C@@H]3c4ccc(O)cc4C[C@@H](CCCCCCCCCS(=O)CCCC(F)(F)C(F)(F)F)[C@H]3[C@@H]1CC[C@@H]2O` (stereo not given in full) was “inactive”.
Turning to `CO[C@H]1C=CO[C@@]2(C)Oc3c(C)c(O)c4c(O)c(c(/C=N/N5CCN(C)CC5)c(O)c4c3C2=O)NC(=O)/C(C)=C\C=C[C@H](C)[C@H](O)[C@@H](C)[C@@H](O)[C@@H](C)[C@H](OC(C)=O)[C@@H]1C`, the compound was classed as inactive.
On the same count and under the same terms, in the case of `COC(=O)C1CCC(C(=O)OC)CC1` (stereo not given) it was “inactive”.
With `COCC(C)N` (stereo not given), the compound was called inactive.
Same read-out and setting: the value for `O=C1CCCCCN1` was “inactive”.
For the compound `NC(=O)OCC(COC(N)=O)c1ccccc1`, the compound was called inactive.
Same read-out and setting: the value for `CCCCOC(=O)CCCCCCCCC(=O)OCCCC` was “inactive”; that for `NC(=O)NO` was “inactive”.

The nature of a further test: qHTS assay to identify small molecule agonists of the sonic hedgehog signaling (Shh) pathway - cell viability counter screen (AID 1259366). Also: nearly all actives have a fitted effect of over 50% in size. Also: potency is read from the fitted curve at half-maximal effect. To be noted: NIH/3T3 Gli1-Luc viability, CellTiter-Fluor, 24 h; series mostly up to 92.4 µM. In a few lines:
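CellTiter-Fluor fluorescence read-out, 1 hr at 37C, added after 23hr compound exposure. Cells: 3T3 Gli1-Luc, an NIH/3T3 clone with stably integrated Gli1-Luc reporter, plated 4hr before compound.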
As for `O=[N+]([O-])c1ccc(O)cc1`, the Potency was 50.4 µM (active) and 54.5 µM (active).
The same measure, in the same setting: the value for `O=C1OC(c2ccc(O)cc2)(c2ccc(O)cc2)c2ccccc21` was “inactive”; that for `N[C@@H](Cc1c[nH]c2ccccc12)C(=O)O` was “inactive”.
The same measure, in the same setting: in the case of `NC(=O)c1ccc([N+](=O)[O-])cc1Cl` it was “inactive”; in that of `CN(C)C=O`, “inactive”; in that of `C=C(C)OC(C)=O`, “inactive”.
`CC(=O)/C=C/C1=C(C)CCCC1(C)C`: the Potency result is “inactive”.
The same measure, in the same setting: in the case of `c1ccc2[nH]c(-c3cscn3)nc2c1` it was “inactive”; in that of `CC1=C(/C=C/C(C)=C/C=C/C(C)=C/C(=O)O)C(C)(C)CCC1`, “inactive”; in that of `CCCCC/C(C=O)=C\c1ccccc1`, “inactive”.
On the same count and under the same terms, the value for `Cc1cccc(C)c1O` was “inactive”; that for `Cc1cccc(Nc2cc(Cl)nc(SCC(=O)O)n2)c1C` was “inactive”.
Still for that read-out and setting: in the case of `CC(C)CC(C)CC(O)CC(C)C` (stereo not given) it was “inactive”.
Take `CC(=O)CCC(C)C`: the Potency result is “inactive”.
On the same count and under the same terms, the value for `C[C@]12CC[C@@H]3c4ccc(O)cc4CC[C@H]3[C@@H]1CCC2=O` was “inactive”; that for `COc1ccccc1NC(=O)CC(C)=O` was “inactive”; that for `COc1ccccc1O` was “inactive”.
Same read-out and setting: in the case of `O=C(O)CCCCC1CCSS1` (stereo not given) it was “inactive”; in that of `C#C[C@]1(O)CC[C@H]2[C@@H]3CCc4cc(O)ccc4[C@H]3CC[C@@]21C`, “inactive”.
Same read-out and setting: in the case of `CCCCOCCOCCOC(C)=O` it was “inactive”.
For the compound `COc1ccc(O)cc1`, the Potency entry is “inactive”.
As for `COc1cc2c(c(OC)c1OC)-c1ccc(OC)c(=O)cc1[C@@H](NC(C)=O)CC2`, the Potency entry is “inactive”.
The same measure, in the same setting: the value for `C[C@]12CC[C@@H]3c4ccc(O)cc4C[C@@H](CCCCCCCCCS(=O)CCCC(F)(F)C(F)(F)F)[C@H]3[C@@H]1CC[C@@H]2O` (stereo not given in full) was “inactive”; that for `CO[C@H]1C=CO[C@@]2(C)Oc3c(C)c(O)c4c(O)c(c(/C=N/N5CCN(C)CC5)c(O)c4c3C2=O)NC(=O)/C(C)=C\C=C[C@H](C)[C@H](O)[C@@H](C)[C@@H](O)[C@@H](C)[C@H](OC(C)=O)[C@@H]1C` was 24.5 µM (active) and 15.5 µM (active) and 13.3 µM (active).
Consider `COC(=O)C1CCC(C(=O)OC)CC1` (stereo not given), for which the Potency result is “inactive”.
On the same count and under the same terms, the value for `COCC(C)N` (stereo not given) was “inactive”; that for `O=C1CCCCCN1` was 15.4 µM (active) and inactive.
Same read-out and setting: the value for `NC(=O)OCC(COC(N)=O)c1ccccc1` was “inactive”; that for `CCCCOC(=O)CCCCCCCCC(=O)OCCCC` was “inactive”.
The same measure, in the same setting: the value for `NC(=O)NO` was “inactive”.

A further test can be described thus: qHTS assay to identify small molecule antagonists of the sonic hedgehog signaling (Shh) pathway - cell viability counter screen (AID 1259367). Also: nearly all actives have a fitted effect of over 55% in size. Also: potency is read from the fitted curve at half-maximal effect. The conditions noted are these: NIH/3T3 Gli1-Luc viability, CellTiter-Fluor, 24 h; series mostly up to 92.4 µM. In a few lines: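 Cells: 3T3 Gli1-Luc, 2,000/well, 4 hr pre-incubation. Compounds in DMSO, then conditioned medium. Incubation 24 hr, 37C, 5% CO2. CellTiter-Fluor at 23 hr, 1 hr, fluorescence.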
On the technique in general: qHTS replaces the single test concentration by a dilution series.
In the case of `O=[N+]([O-])c1ccc(O)cc1`, the Potency is 56.6 µM (active).
Still for that read-out and setting: in the case of `O=C1OC(c2ccc(O)cc2)(c2ccc(O)cc2)c2ccccc21` it was 54.1 µM (active) and inactive; in that of `N[C@@H](Cc1c[nH]c2ccccc12)C(=O)O`, “inactive”; in that of `NC(=O)c1ccc([N+](=O)[O-])cc1Cl`, “inactive”.
Same read-out and setting: the value for `CN(C)C=O` was “inactive”; that for `C=C(C)OC(C)=O` was “inactive”.
`CC(=O)/C=C/C1=C(C)CCCC1(C)C`: the Potency entry was “inactive”.
In the case of `c1ccc2[nH]c(-c3cscn3)nc2c1`, the Potency entry was “inactive”.
Take `CC1=C(/C=C/C(C)=C/C=C/C(C)=C/C(=O)O)C(C)(C)CCC1`: the Potency result is “inactive”.
Still for that read-out and setting: in the case of `CCCCC/C(C=O)=C\c1ccccc1` it was “inactive”; in that of `Cc1cccc(C)c1O`, “inactive”; in that of `Cc1cccc(Nc2cc(Cl)nc(SCC(=O)O)n2)c1C`, “inactive”.
The same measure, in the same setting: the value for `CC(C)CC(C)CC(O)CC(C)C` (stereo not given) was “inactive”; that for `CC(=O)CCC(C)C` was “inactive”; that for `C[C@]12CC[C@@H]3c4ccc(O)cc4CC[C@H]3[C@@H]1CCC2=O` was “inactive”.
Regarding `COc1ccccc1NC(=O)CC(C)=O`, the Potency result was “inactive”.
With `COc1ccccc1O`, the Potency entry is “inactive”.
Take `O=C(O)CCCCC1CCSS1` (stereo not given): the Potency result was “inactive”.
On to `C#C[C@]1(O)CC[C@H]2[C@@H]3CCc4cc(O)ccc4[C@H]3CC[C@@]21C`, for which the Potency entry was “inactive”.
Still for that read-out and setting: the value for `CCCCOCCOCCOC(C)=O` was “inactive”.
Regarding `COc1ccc(O)cc1`, the Potency entry was “inactive”.
Still for that read-out and setting: in the case of `COc1cc2c(c(OC)c1OC)-c1ccc(OC)c(=O)cc1[C@@H](NC(C)=O)CC2` it was “inactive and 48.6 nM (active) and 376 nM (active)”; in that of `C[C@]12CC[C@@H]3c4ccc(O)cc4C[C@@H](CCCCCCCCCS(=O)CCCC(F)(F)C(F)(F)F)[C@H]3[C@@H]1CC[C@@H]2O` (stereo not given in full), “inactive”.
The same measure, in the same setting: in the case of `CO[C@H]1C=CO[C@@]2(C)Oc3c(C)c(O)c4c(O)c(c(/C=N/N5CCN(C)CC5)c(O)c4c3C2=O)NC(=O)/C(C)=C\C=C[C@H](C)[C@H](O)[C@@H](C)[C@@H](O)[C@@H](C)[C@H](OC(C)=O)[C@@H]1C` it was 24.5 µM (active) and 17.4 µM (active) and 11.9 µM (active).
On the same count and under the same terms, in the case of `COC(=O)C1CCC(C(=O)OC)CC1` (stereo not given) it was “inactive”.
Turning to `COCC(C)N` (stereo not given), the Potency result was “inactive”.
The same measure, in the same setting: the value for `O=C1CCCCCN1` was 3.86 µM (active) and inactive.
On the same count and under the same terms, in the case of `NC(=O)OCC(COC(N)=O)c1ccccc1` it was “inactive”; in that of `CCCCOC(=O)CCCCCCCCC(=O)OCCCC`, “inactive”.
Still for that read-out and setting: the value for `NC(=O)NO` was “inactive”.
